Consider 103 molecules from ChEMBL document CHEMBL3988442, “University of Dundee, Small-Polar-MMV Screening Library” (2021).

SMILES strings stand for the structures. Out of some 38,000 compounds screened, about 1,200 (3.2%) showed an effect of 50% or more. The median lay at about -58%. What follows is part of a selection rich in strong results, with near analogues and random picks from the rest.

This test concerns Plasmodium falciparum. The test is described as follows: Calibr Malaria Delayed Death Assay SOP. Type of test: functional, organism-based. Set-up: scale not given: in the data most compounds retested in dose-response had high values. The following applies: concentration 4.99e-06 (unit not given; other assays of the set use mol/L).
On to `CCN1CC2(CCN(C(=O)N(C)C)CC2)COc2ccccc2S1(=O)=O`, for which the “Percent Effect” value is on record as -20.19%.

As for `CC(C)c1nncn1CCNC(=O)c1ccc(Cl)cc1O`, the “Percent Effect” value was -118.9%. Next, `CCN1CCC(CNCc2c[nH]nc2C(C)(C)C)C1.Cl` (stereo not drawn): -150.6%; `CN1CCN(Cc2ccc(Cl)cc2)CC1C(=O)O` (stereo not drawn): -101.8%; `CCc1ccccc1OCCN(C)C(=O)CCN1CCCO1`: -98.11%. With `CCCn1ncc(CN2CCCCC2CCCOC)c1C` (stereo not drawn), the “Percent Effect” value is on record as -4.874%. As for `COc1ncccc1NC(=O)NC(C)c1nncn1C` (stereo not drawn), the figure is -34.42%; as for `COCCCN1CCCN(C(C)C(=O)Nc2cccc(I)c2)CC1` (stereo not drawn), 89.66%.

With `Cc1ccc(CNCc2nccn2C)c(OCC2CC2)c1`, the “Percent Effect” value is recorded as -19.72%. Next, `Cc1ncnc(N2CCCN(c3nc4ccccc4s3)CC2)c1C`: -444.8%; `CNc1ncc(CN(C)c2nc(C3CCCC3)nc3c2cnn3C)cn1`: -13.34%; `COc1ccc(C(CC(=O)O)NC(=O)CCc2cccs2)cc1OC` (stereo not drawn): -100.1%. As for `CNC(=O)CN1CCC(OCc2ccc(Cl)c(Cl)c2)CC1`, the figure is 0.3675%; as for `CC(C)[C@H](CO)Nc1nccc(-c2c[nH]nc2-c2ccncc2)n1`, 83.09%.

With `COc1ccc(NS(=O)(=O)CC2=NC(=O)n3cccc3C2=O)cc1Cl`, the “Percent Effect” value is -78.67%. Next, `Cc1cc(I)c2c(c1)C(=O)C(CN1CCCC1)(CN1CCCC1)CO2`: -91.39%; `Cc1cc2nc(C(C)C)cc(N3CCC(O)CC3)n2n1`: -114.9%. Next, `Cl.Cl.c1csc(N2[C@H](Cn3cncn3)C[C@@H]3CNCC[C@@H]32)n1`: -62.09%. As for `Cc1nc(NC(=O)NCCCN2CCC(C(N)=O)CC2)sc1C`, the figure is -93.87%; as for `Cc1cc(C)c(CNCC(O)c2ccc(F)c(F)c2)c(C)c1.Cl` (stereo not drawn), 92.75%; as for `COc1ccncc1NCc1ccsc1`, -36.48%. `COc1c(CNC2CCc3cc(F)ccc32)c(C(C)C)nn1C` (stereo not drawn): the “Percent Effect” value is listed as 57.77%.

On to `CC(C)NC(=O)CC1CC2(CCN(S(C)(=O)=O)CC2)c2ccccc21` (stereo not drawn), for which the “Percent Effect” value is recorded as -30.05%. As for `CN(C)CCN(C)S(=O)(=O)Cc1ccc(Br)cc1`, the figure is 62.66%; as for `Cn1cc(CN2CC[C@@H](O)[C@@H]2Cc2ccccc2)cn1`, -45.02%. As for `CCC[C@@H]1CN(C(=O)c2ccccc2C(C)=O)C[C@H]1N(C)C`, the figure is -122.5%; as for `O=C(CCCc1ccc(Cl)cc1)N1CCC(c2nnc[nH]2)CC1`, -167.6%; as for `Fc1ccc(CN2CCC3(CC2)CN(c2ccccn2)CCO3)cc1.O=C(O)C(F)(F)F.O=C(O)C(F)(F)F`, 46.67%. As for `Cc1nnc(NC(=O)NCc2ccc(OC3CCCC3)nc2)s1`, the figure is 2.114%; as for `O=C(O)C(F)(F)F.O=C(O)C(F)(F)F.c1cnc(N2CCC3(CCN(CC4CCCC4)CC3)C2)nc1`, 42.2%; as for `CCOc1ccc(CN2CCN(C(=O)c3cc(C4CC4)[nH]n3)CC2)cc1`, -17.17%.

Consider `Cn1ncc(N2CCOC(CCNC(=O)CO)C2)cc1=O` (stereo not drawn), for which the “Percent Effect” value was -51.52%.

With `CCN(CC1CN(Cc2c(C)noc2C)CCO1)c1cccnn1` (stereo not drawn), the “Percent Effect” value is -53.53%. As for `Cc1ccc(C(=O)N2CCCC3(C2)C(=O)N(C)c2ccccc23)c(=O)[nH]1` (stereo not drawn), the figure is -167.7%; as for `Cc1cnccc1CN1CC[C@@](C)(O)[C@H](Oc2cccc(F)c2)C1`, 38.73%; as for `O=C(c1cnccn1)N1CCC2(CCCN(Cc3ccoc3)C2)C1` (stereo not drawn), -97.37%. As for `Cn1cc(CCNC(=O)c2cc3ccccc3nc2N2CCCC2)cn1`, the figure is -91.24%; as for `Cn1ccnc1CN1CCC2(CC1)CN(c1ccccn1)CCO2.O=C(O)C(F)(F)F.O=C(O)C(F)(F)F`, -263.3%.

With `CCC(=O)NCC(=O)NCc1cc(Br)ccc1OC(F)F`, the “Percent Effect” value stood at 4.46%.

For `CC(=O)Nc1ccc(SCCCC(=O)NCC2CCCO2)nn1` (stereo not drawn), the “Percent Effect” value is listed as -99.67%. Next, `Cc1ccc2c(c1)C(NC(=O)N(C)C)CC21CCN(C)CC1.O=C(O)C(F)(F)F` (stereo not drawn): -16.75%. As for `C[C@]1(O)CN(Cc2ccc(C(=O)O)cc2)CC[C@@H]1Oc1cccc(F)c1`, the figure is -93.08%; as for `Cc1cc(C)n(C2CN(CC(=O)N(C)Cc3ccco3)C2)n1`, -70.44%.

Take `CN(C)CCNC(=O)C1Cc2nc(-c3ccccc3)sc2N1CC1CC1.O=C(O)C(F)(F)F` (stereo not drawn): the “Percent Effect” value is 89.72%. As for `CCCS(=O)(=O)N1CC[C@@H]2[C@@H]1CC(=O)N2Cc1csc(C)n1`, the figure is -243.1%; as for `CCC(C)N(Cc1ccncc1)Cc1ccc(-n2cccn2)cc1` (stereo not drawn), -4.562%; as for `CCS(=O)(=O)NCCNCc1ccc(Cl)c2cccnc12`, 60.34%.

In the case of `OCC1(O)CCN(Cc2ccc(C3CCCCO3)o2)CC1` (stereo not drawn), the “Percent Effect” value is on record as -16.13%. As for `CC(NCc1ccc(OCC(N)=O)cc1)c1ccc(Cl)c(Cl)c1.Cl` (stereo not drawn), the “Percent Effect” value amounted to 2.26%.

Consider `COc1cc(Cl)c(NCc2c(C)noc2C)cc1OC`, for which the “Percent Effect” value was -68.38%. As to `O=C1NCC(C(=O)Nc2ncc(Cc3ccc(F)cc3F)s2)N1` (stereo not drawn), the “Percent Effect” value is on record as -63.93%. Take `CN1C(=O)C(c2cccnc2)CC12CCN(Cc1nccs1)CC2` (stereo not drawn): the “Percent Effect” value is recorded as -72.15%. Regarding `CCc1cnc(N)nc1NCCn1cc(Cl)cn1`, the “Percent Effect” value is recorded as 54.15%. As for `NC(=O)c1ccc(CN2CCCC(N3CCCCCC3)C2)cc1` (stereo not drawn), the figure is -140%; as for `O=C(c1ccc2c(c1)OCO2)N1CCCSCC1CN1CCCC1` (stereo not drawn), -7.883%. As to `N#Cc1nc(COc2ccc3c(c2)OCO3)oc1NC1CC1`, the “Percent Effect” value is -68.74%.

For `CC(O)CN1CCN(C(=O)CCOC(C)C)CC1` (stereo not drawn), the “Percent Effect” value was -34.58%. Take `O=C(c1ccc(F)c(F)c1)N1CCC[C@]2(C[C@@H](OCC3CC3)CO2)C1`: the “Percent Effect” value is given as -0.7044%. For `COCCC(=O)N1CC2(CCN(Cc3ccncc3)CC2)C1`, the “Percent Effect” value is on record as -37.67%. Next, `Cl.Cl.Fc1ccc2c(c1)C1(CCNCC1)CC2NC1CC1` (stereo not drawn): 82.19%; `CC(C)c1ncc2c(n1)CN(CCCc1nc3ccccc3o1)CC2`: 69.07%; `CO[C@H]1CCN(c2ncc(F)cn2)[C@@H]2CN(Cc3ccco3)C[C@H]12.O=C(O)C(F)(F)F.O=C(O)C(F)(F)F`: 62.54%. As for `O=C(CN(Cc1ccco1)C1CC1)Nc1ccc(Br)cn1`, the figure is -177.6%.

`COCCC1(C(=O)O)CCCN(C(=O)c2cc(F)ccc2OC)C1` (stereo not drawn): the “Percent Effect” value was determined as -162.1%.

Regarding `CCN1C(=O)C(C#N)=C(C)/C(=C/C2=Cc3ccccc3OC2)C1=O`, the “Percent Effect” value is listed as -95.4%.

As to `Cc1ccc2nc(C3CCCN3C(=O)c3cc(=O)[nH]c(=O)[nH]3)[nH]c2c1` (stereo not drawn), the “Percent Effect” value is reported as -24.73%. Next, `CN1CCCC1CCn1ccnc1-c1nc2ccccc2[nH]1` (stereo not drawn): 72.06%.

Consider `COc1ccccc1C1(CNc2nnc(C)c(C)c2C#N)CCCC1`, for which the “Percent Effect” value is listed as 56.81%.

Take `CCc1cc(N2CCC(NCCc3ccccc3F)CC2)nc(C)n1`: the “Percent Effect” value came out at -10.81%.

On to `Cc1cc(C)cc(S(=O)(=O)NCC2CNCCOC2)c1` (stereo not drawn), for which the “Percent Effect” value is 6.797%.

As for `N#Cc1c(SCCN2CCCCCC2)sc2c(O)cc(O)nc12`, the “Percent Effect” value came to -30.34%. Next, `c1ccc(CCN2CCN(c3ccc4nncn4n3)CC2)nc1`: -102.7%; `O=C(O)C(F)(F)F.O=C(O)C(F)(F)F.O=S(=O)(C1CC1)N1CCC2(CCCN(Cc3ccccn3)C2)C1` (stereo not drawn): 8.867%; `CN(CCO)CC1COCCN1C(=O)C1(c2cccs2)CCCC1.O=CO` (stereo not drawn): 45.51%. Consider `COc1ccc2c(c1)OCC(CNC(=O)c1cc(C(C)C)on1)C2` (stereo not drawn), for which the “Percent Effect” value is recorded as -29.19%.

On to `CN(C)CCn1c2c(ccc1=O)CC(NC(=O)c1cnccn1)CC2.O=C(O)C(F)(F)F` (stereo not drawn), for which the “Percent Effect” value is -12.74%. As for `COCCN1C(=O)CC(c2cccnc2)C12CCN(C(=O)C1CC1)CC2.O=C(O)C(F)(F)F` (stereo not drawn), the figure is -113.7%; as for `CC(=O)N1CCc2[nH]c(=O)ccc2C1`, -39.7%; as for `NC(=O)NCCC(=O)NCc1cccnc1N1CCc2ccccc2C1`, -76.53%. Next, `CCCNC(=O)c1cc2c(s1)CCN2C(=O)c1ccccc1`: -140.9%. Regarding `CN1CCOC(CNCc2cccc(OCC(F)(F)F)c2)C1` (stereo not drawn), the “Percent Effect” value is on record as 11.83%. Next, `Cc1cc(C)n(C2CN(CC(O)c3cc(F)ccc3F)C2)n1` (stereo not drawn): 84.13%; `CCN1CCC(Cn2ccc3c(OC)c(OC)ccc3c2=O)C1` (stereo not drawn): 20.65%; `Cc1nc(-c2cccc(N3CCC(N4CCCC4)CC3)c2)cs1`: 70.2%.

Take `CCC(=O)NC(c1cccnc1)c1cc(C)ccc1C` (stereo not drawn): the “Percent Effect” value came out at -105.8%. As for `O=C(NCCC(=O)N1CCCC1)c1cccnc1`, the figure is -130.5%. Next, `Cc1cc(NCCO)nc(-c2ccccc2O)n1`: -228.5%. As for `O=C(O)C(F)(F)F.O=C(O)C(F)(F)F.O=C(O)C(F)(F)F.c1ccc(CN2CCC3(CC2)CCN(Cc2cccs2)C3)nc1`, the figure is 53.66%; as for `Cc1cnc(N2C[C@@H]3CN(Cc4ccco4)CCC[C@]3(C(=O)O)C2)nc1.O=C(O)C(F)(F)F`, -71.37%. Turning to `CN(C)CC1(O)CCCN(Cc2ccccc2OCC(=O)N(C)C)C1` (stereo not drawn), the “Percent Effect” value is listed as -89.01%. As for `CC(O)(CN1CCC(O)CC1)c1cccc(C(F)(F)F)c1` (stereo not drawn), the figure is 56.04%; as for `CCN(CC)C(=O)CSc1nc2c(cnn2CCO)c(=O)[nH]1`, -60.63%; as for `Cc1cc(N2CCCC2)nc(N(C)CCO)c1C#N`, -125.9%. As for `CCN1CCc2nc(N3CCOCC3)nc(NC(C)C)c2C1`, the figure is 12.6%. Next, `O=C(c1ccc(F)c(Br)c1)N1CCCN2CCCC2C1` (stereo not drawn): 22.61%; `Cc1ccc2[nH]c(CN3CC[C@@H](N4CCN(C)CC4)[C@H](O)C3)c(C)c2c1`: -45.01%. For the molecule `CN(C)[C@@H]1CCN(c2ncc(F)cn2)[C@H]1Cc1ccncc1.O=C(O)C(F)(F)F.O=C(O)C(F)(F)F`, the “Percent Effect” value is given as 27.12%. Next, `Fc1cccc(OC2CCN(CCn3cc4ccccc4n3)CC2)c1`: -79.08%. Take `Cc1nccc(-c2cccc(NCC(=O)NCC(=O)N3CCCC3)c2)n1`: the “Percent Effect” value is given as -89.65%.

On to `Cc1[nH]c(=O)[nH]c(=O)c1CN1CCCC(CCc2c(F)cccc2F)C1` (stereo not drawn), for which the “Percent Effect” value is -50.25%.

On to `CNC(=O)CN(C(=O)c1ccc(SC)o1)c1cccc(F)c1`, for which the “Percent Effect” value was -133.7%. As for `Fc1ccc(CN2CCn3cc(Cn4cccn4)nc3C2)cc1.O=C(O)C(F)(F)F`, the figure is 43.38%; as for `COc1ccc(OC)c(Sc2ncccc2C(=O)N(C)CCC#N)c1`, -164.4%.
